# From the supplement of paper PMC9492666
# Structures can show the parent of a compound that is named as a salt.
# What was measured:
# Details in all cases: 72 h
# HCC1937 [1] = test: relative cell viability, compound alone, vs DMSO (fraction of DMSO control); higher = less growth inhibition
# MDA-MB-231 [2] = test: as above
# HCC1937 [3] = test: relative cell viability, compound + RSL3, vs DMSO (fraction of DMSO control); higher = less growth inhibition
# MDA-MB-231 [4] = test: as above
# 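Wherever relative cell viability, compound + RSL3, vs DMSO is given: breast cancer cell viability read out with the CCK-8 kit after co-treatment of each compound with the ferroptosis inducer RSL3.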
# 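Wherever relative cell viability, compound alone, vs DMSO is given: viability read out with the CCK-8 kit in 96-well plates, screening a set of 303 compounds acting on lipid metabolism targets.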
SMILES,relative cell viability (HCC1937 [1]),relative cell viability (MDA-MB-231 [2]),relative cell viability (HCC1937 [3]),relative cell viability (MDA-MB-231 [4])
c1cc(-c2cnn3cc(-c4ccc(OCCN5CCCCC5)cc4)cnc23)ccn1 [Dorsomorphin dihydrochloride],0.138,0.301,–,–
CC(C)(CCCCCC(O)CCCCCC(C)(C)C(=O)O)C(=O)O,0.598,0.886,–,–
CC(=O)Nc1nc(C)c(S(=O)(=O)Nc2ccc(C(O)(C(F)(F)F)C(F)(F)F)cc2)s1 + COC(=O)c1ccc([C@H]2c3[nH]c4ccccc4c3C[C@H](C(=O)OC)N2C(=O)CCl)cc1 [RSL3],–,–,0.484,0.952
Cc1c(C(=O)NN2CCCCC2)nn(-c2ccc(Cl)cc2Cl)c1-c1ccc(Cl)cc1 [Rimonabant],0.936,0.817,–,–
O=C(Nc1ccccc1)N1CCN(c2nc(-c3ccccc3)ns2)CC1 + COC(=O)c1ccc([C@H]2c3[nH]c4ccccc4c3C[C@H](C(=O)OC)N2C(=O)CCl)cc1 [RSL3],–,–,0.281,0.406
Fc1ccc(-c2c3cccc(C(F)(F)F)c3nn2Cc2ccc(F)cc2Cl)cc1 + COC(=O)c1ccc([C@H]2c3[nH]c4ccccc4c3C[C@H](C(=O)OC)N2C(=O)CCl)cc1 [RSL3],–,–,0.756,0.578
O=C(CCCCCCCC(=O)NCCO)NCCO [Adelmidrol] + COC(=O)c1ccc([C@H]2c3[nH]c4ccccc4c3C[C@H](C(=O)OC)N2C(=O)CCl)cc1 [RSL3],–,–,0.659,0.651
O=C(Nc1ccc(C(O)(C(F)(F)F)C(F)(F)F)cc1)c1ccc(C(F)(F)F)cc1 + COC(=O)c1ccc([C@H]2c3[nH]c4ccccc4c3C[C@H](C(=O)OC)N2C(=O)CCl)cc1 [RSL3],–,–,0.264,0.255
CC1(C)CC[C@]2(C(=O)O[C@@H]3O[C@H](CO)[C@@H](O)[C@H](O)[C@H]3O)CC[C@]3(C)C(=CC[C@@H]4[C@@]5(C)CC[C@H](O[C@@H]6O[C@H](C(=O)O)[C@@H](O)[C@H](O)[C@H]6O)C(C)(C)[C@@H]5CC[C@]43C)[C@@H]2C1 [Chikusetsusaponin IVa] + COC(=O)c1ccc([C@H]2c3[nH]c4ccccc4c3C[C@H](C(=O)OC)N2C(=O)CCl)cc1 [RSL3],–,–,0.597,0.572
O=C(CN1CCN(C(=O)c2ccco2)CC1)Nc1cc(C(F)(F)F)ccc1Cl + COC(=O)c1ccc([C@H]2c3[nH]c4ccccc4c3C[C@H](C(=O)OC)N2C(=O)CCl)cc1 [RSL3],–,–,0.268,0.373
O=C(Nc1cccnn1)N1CCC(=Cc2cccc(Oc3ccc(C(F)(F)F)cn3)c2)CC1,1.15,0.987,–,–
Nn1nnc2ccccc21 [1-Aminobenzotriazole] + COC(=O)c1ccc([C@H]2c3[nH]c4ccccc4c3C[C@H](C(=O)OC)N2C(=O)CCl)cc1 [RSL3],–,–,0.528,0.758
CC1=C[C@]2(O)O[C@@]3(CC2=C(C)C)[C@@H](C)CC[C@@H]13 [Curcumenol],0.868,0.863,–,–
CC1=C[C@]2(O)O[C@@]3(CC2=C(C)C)[C@@H](C)CC[C@@H]13 [Curcumenol] + COC(=O)c1ccc([C@H]2c3[nH]c4ccccc4c3C[C@H](C(=O)OC)N2C(=O)CCl)cc1 [RSL3],–,–,0.369,0.517
O=C(Nc1cnccc1Cl)N1CCN(Cc2ccc3c(c2)OC(F)(F)O3)CC1,0.747,0.771,–,–
C[C@@H]1O[C@@H](O[C@H]2[C@H](Oc3cc(O)c4c(c3)O[C@H](c3ccc(O)cc3)CC4=O)O[C@H](CO)[C@@H](O)[C@@H]2O)[C@H](O)[C@H](O)[C@H]1O [Naringin] + COC(=O)c1ccc([C@H]2c3[nH]c4ccccc4c3C[C@H](C(=O)OC)N2C(=O)CCl)cc1 [RSL3],–,–,0.949,0.658
CCCCC[C@H](O)CC(=O)CCc1ccc(O)c(OC)c1 [6-Gingerol] + COC(=O)c1ccc([C@H]2c3[nH]c4ccccc4c3C[C@H](C(=O)OC)N2C(=O)CCl)cc1 [RSL3],–,–,0.298,0.483
O=C(ON1C(=O)CCC1=O)N1CCN(C(c2ccc(Cl)cc2)c2ccc(Cl)cc2)CC1 [Cravatt Reagent],1.26,0.975,–,–
O=C(Nc1ccccc1)N1CCN(c2nc(-c3ccccc3)ns2)CC1,0.807,0.821,–,–
CC(=O)Nc1nc(C)c(S(=O)(=O)Nc2ccc(C(O)(C(F)(F)F)C(F)(F)F)cc2)s1,1.29,1.24,–,–
Cc1cc(SCc2sc(-c3ccc(C(F)(F)F)cc3)nc2C)ccc1OCC(=O)O,0.916,0.857,–,–
